What is called inhibition is the drop in the measured response relative to a control, in per cent.

In all, about 300,000 compounds went through this assay and about 4,000 (1.3%) were called active.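 How the source made its calls: active means mean replicate score, as percent of positive control median, at least 50; inconclusive means mean below 50 but one replicate at or above 50; inactive means mean and every replicate below 50.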 What follows is part of a selection rich in actives, with near analogues and random picks from the rest.

The assay is described as follows: S. pyogenes SKKanGAS growth inhibitors in kanamycin, primary screen, streptokinase expression inhibitor project, SKKanGAS strain, BacTiter-Glo luminescence (AID 1662).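 Further: strain carries kanamycin resistance gene driven by streptokinase promoter and grows in 40 µg/ml kanamycin; loss of luminescence reflects streptokinase promoter inhibition or plain growth inhibition; 0% = median of DMSO wells and 100% = positive control at its reference dose.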 The settings on record: 6 h, at 7.5 µM, active compounds read high.
Take `CCCCCCCCc1c(O)nc(-n2[nH]c(C)c(CCO)c2=O)[nH]c1=O`: the inhibition was 9.64% (inactive).
In the case of `Cc1nnc(SCC(=O)Nc2cccc(N)c2)n1-c1ccccc1` it was 8.19% (inactive).
In the case of `Cc1cc(NC(=O)CSc2nc3cc(Cl)ccc3c(=O)n2Cc2ccco2)no1`, the inhibition was 1.74% (inactive).
Consider `Oc1cccc(/C=N/Nc2ccc(Cl)nn2)c1O`, for which the inhibition was -9.25% (inactive).
For the molecule `O=C(Nc1nnc(C2=COCCO2)o1)c1ccc([N+](=O)[O-])s1`, the inhibition is 63.4% (active).
In the case of `Cc1nn(CCCC(=O)NCc2ccccc2Cl)c(=O)c2nccn12` it was -6.9% (inactive); in that of `CCc1nc2ccc(C(=O)N3CCN(c4cccc(Cl)c4)CC3)cc2nc1CC`, 7.12% (inactive).
Under `Cc1ccc(S(=O)(=O)NCCc2nnc3ccc(SCc4cccnc4)nn23)cc1` stands 4.92% (inactive).
For `O=C(CN1C(=O)NC2(CCCC2)C1=O)NCC1CCCO1` (centres undefined), the inhibition was -1.73% (inactive).
Under `Cc1ccccc1C(=O)OC1OC(=O)C(Cl)=C1Nc1ccccc1` (centres undefined) stands 3.76% (inactive); under `CCc1ccc(N(CC(=O)NCc2cccnc2)S(=O)(=O)c2ccccc2)cc1`, -18.2% (inactive).
As for `C[C@H]1CC[C@]2(O[C@@H](CCO)C[C@@H](O)[C@@H]2O)O1`, the inhibition was -3.21% (inactive).
For `C=Cc1ccc(C(=O)N2CCCC(CCC(=O)N3CCN(c4ccccn4)CC3)C2)cc1` (centres undefined), the inhibition is 4.83% (inactive).
In the case of `Cc1nc2cc(C(F)(F)F)ccc2n1CCNc1nc(-c2cc(Cl)c(N)c(Cl)c2)cs1`, the inhibition is 34.8% (inactive).
Under `CCOCCCNC(=O)C(NC(=O)c1ccc(=O)[nH]c1)c1ccc(Cl)cc1` (centres undefined) stands -3.58% (inactive); under `COc1ccc(C2CC(c3ccc(C)cc3)Nc3ncnn32)cc1` (centres undefined), -7.13% (inactive); under `O=C(O)c1ccc(NS(=O)(=O)c2ccc3c(c2)C(=O)c2cc(S(=O)(=O)Nc4ccc(C(=O)O)cc4)ccc2-3)cc1`, 7.11% (inactive).
In the case of `Cc1ccc(C2CCN(C(=S)Nc3cccc(Cl)c3)C2)cc1` (centres undefined), the inhibition is 14.8% (inactive).
In the case of `CCOC(=O)c1ccc(NC(=O)c2nc[nH]c2C(=O)NCc2ccccc2)cc1`, the inhibition was 18.8% (inactive).
Take `C[C@@H]1CC[C@]2(O[C@@H](CCO)C[C@H](O)[C@H]2O)O1`: the inhibition is -1.49% (inactive).
Regarding `Cc1cccn2c(CNCC(C)Oc3cccnc3)c(C(=O)N3CCOCC3)nc12` (centres undefined), the inhibition is -4.82% (inactive).
`CCCCCCc1cc2cc(-c3nnc(-c4ccccc4)o3)c(=O)oc2cc1O`: the inhibition is 62% (active).
For `CNC(=S)NNC(=O)c1ccc(N(C)C)cc1`, the inhibition was -13.5% (inactive).
In the case of `CCOC(=O)C1=C(c2ccc(OC)cc2)C(=O)c2ccccc2C1=O` it was 54.9% (active); in that of `CCOC(=O)c1nnn(CC(=O)Nc2cccc(F)c2)c1C(=O)OCC`, -0.0535% (inactive); in that of `COc1ccc(Oc2cn[nH]c2-c2ccc(OC)cc2O)cc1`, 13.6% (inactive).
Under `Cc1ccc(OCc2nnc(SC3CCc4ccccc4C3=O)n2C)cc1` (centres undefined) stands 1.05% (inactive); under `CC(C)=CCCC1(C)C=Cc2c(ccc3c2[nH]c2cc(O)c(C)cc23)O1` (centres undefined), 112% (active); under `Clc1ccc(C2CC(c3cccs3)n3ncnc3N2)cc1Cl` (centres undefined), -0.937% (inactive).
As to `Oc1ccc(N=Nc2nccs2)c(O)c1`, the inhibition was 3.07% (inactive).
`CN(C(=O)Nc1ccc(Cl)cc1)n1cnc2ccccc2c1=O`: the inhibition was 3.63% (inactive).
Under `CCCNC(=O)C(=O)Nc1cc2c3c(c1)CCC(=O)N3CCC2` stands -4.99% (inactive); under `COc1ccc(CCNC(=O)COC(=O)Cc2cc(OC)c(OC)c(OC)c2)cc1`, 1.27% (inactive).
Take `Cc1ccc(C(=O)Nc2nc(N)n(-c3ccccc3)n2)cc1`: the inhibition was 5.73% (inactive).
Under `CCOC(=O)c1[nH]cnc1C(=O)Nc1ccccc1C` stands 10.7% (inactive); under `CSCc1nnc(NC(=O)c2ccc(S(=O)(=O)N3CCCCC3C)cc2)o1` (centres undefined), 39.4% (inactive); under `CCC(=O)c1ccc(OCC(=O)Nc2ccc3nc(C)sc3c2)cc1`, -10.4% (inactive).
In the case of `CC(C)=N/N=C1/NC(=O)C(Cc2ccccc2)S1` (centres undefined), the inhibition is 0.633% (inactive).
`CC1CCCCN1S(=O)(=O)c1ccc(C(=O)Nc2nnc(-c3cccs3)o2)cc1` (centres undefined): the inhibition was 99.8% (active).
In the case of `COc1cccc(NC(=O)C2C(c3ccccc3)C2(Cl)Cl)c1` (centres undefined) it was 31.8% (inactive).
Take `CN(C)c1ccc(-n2cccc2/C=N/n2cnnc2)cc1`: the inhibition is 0.00128% (inactive).
Under `CCCCCCSc1nsc(N)n1` stands 5.66% (inactive).
In the case of `Cc1ccc2nc(Nc3ccccc3)cc(C)c2c1` it was 0.508% (inactive).
Regarding `CN(C)CCCNC(=S)N1CCN(c2nc(-c3ccccc3)cs2)CC1`, the inhibition was -0.915% (inactive).
Under `Cc1cccc(C(=O)Nc2ccccc2-c2nnn(CC(=O)Nc3ccc4c(c3)OCCO4)n2)c1` stands 59.1% (active); under `O=C1NC(=Nc2ccc(Cl)cc2)SC1Cc1cccc(Cl)c1Cl` (centres undefined), 61.1% (active); under `COc1ccc(/C=N/Nc2cc(N3CCOCC3)nc(C)n2)c(OC)c1`, 14.3% (inactive).
Consider `CN(C)Cc1ccc(F)cc1Sc1cc(Cl)ccc1Cl`, for which the inhibition was -3.54% (inactive).
Turning to `COc1ccc(CCNC(=O)CSc2nc3[nH]ncc3c(=O)n2-c2cccc(C(F)(F)F)c2)cc1OC`, the inhibition is -2.08% (inactive).
In the case of `Cc1ccc(-n2ncc3c2CC(C)(C)CC3NC(=O)Cc2c(C)noc2C)cc1` (centres undefined) it was -4.1% (inactive); in that of `COc1ccc(C(CNC(=O)c2cccc(S(=O)(=O)Nc3ccccc3Cl)c2)N2CCOCC2)cc1` (centres undefined), 67.6% (active); in that of `NNc1nc2c(Cl)cccc2s1`, -7.59% (inactive).
Under `COc1ccc(S(=O)(=O)N2CCCCC2)cc1NC(=O)C1CC(=O)N(c2ccc3c(c2)OCCO3)C1` (centres undefined) stands 14.5% (inactive); under `C=CCNc1nc(N)c([N+](=O)[O-])c(NC2CCCCC2)n1`, 6.03% (inactive); under `COc1ccc(C(=O)/C=C/c2ccc(-c3ccccc3)cc2)cc1CSCC(=O)O`, 51.6% (active).
In the case of `Cc1cccc(NC(=S)Nc2ccc(Br)cc2)c1` it was 5.45% (inactive); in that of `CS(=O)(=O)c1ccc2nnn(OCC(=O)Nc3cccc(C#N)c3)c2c1`, -3.98% (inactive); in that of `Cc1ccc(/C=C/C(=O)Nc2ccc([N+](=O)[O-])c(NC(=O)/C=C/c3ccc(C)o3)c2)o1`, 6.98% (inactive).
Consider `Oc1ccccc1C1=NN(c2ccccc2)C(c2ccccc2)C1` (centres undefined), for which the inhibition was 93.5% (active).

(Values after PubChem BioAssay AID1662 (Broad Institute, 2009).)
